Measurements reported in PubChem BioAssay (Tox21).
Records with an inconclusive call do not appear. The source made the active and inactive calls. Unless noted, calls follow the shape of the dose curve; as a rule, active = well fitted curve in the direction sought with a large enough effect in the repeat runs; inconclusive = weak or mixed curves; inactive = no such curve, though single readings can be large; an effect the other way counts as inactive or inconclusive.

Experiments:
[1] = qHTS assay to identify aromatase inhibitors - cell viability counter screen (AID 743084);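 also: cells stimulated with testosterone during compound exposure; nearly all actives have a fitted effect of over 55% in size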
[2] = target: Aryl hydrocarbon receptor (Homo sapiens) (UniProt P35869); assay: qHTS assay to identify small molecule that activate the aryl hydrocarbon receptor (AhR) signaling pathway (AID 743085); also: nearly all actives have a fitted effect of over 15% in size; also: potency is read from the fitted curve at half-maximal effect;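 as to activation: HG2L7.5c1 human HepG2 liver cells with stably integrated DRE-driven firefly reporter; series mostly up to about 70 µM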
Sequence of Aryl hydrocarbon receptor (Homo sapiens) (P35869 whole entry, looked up): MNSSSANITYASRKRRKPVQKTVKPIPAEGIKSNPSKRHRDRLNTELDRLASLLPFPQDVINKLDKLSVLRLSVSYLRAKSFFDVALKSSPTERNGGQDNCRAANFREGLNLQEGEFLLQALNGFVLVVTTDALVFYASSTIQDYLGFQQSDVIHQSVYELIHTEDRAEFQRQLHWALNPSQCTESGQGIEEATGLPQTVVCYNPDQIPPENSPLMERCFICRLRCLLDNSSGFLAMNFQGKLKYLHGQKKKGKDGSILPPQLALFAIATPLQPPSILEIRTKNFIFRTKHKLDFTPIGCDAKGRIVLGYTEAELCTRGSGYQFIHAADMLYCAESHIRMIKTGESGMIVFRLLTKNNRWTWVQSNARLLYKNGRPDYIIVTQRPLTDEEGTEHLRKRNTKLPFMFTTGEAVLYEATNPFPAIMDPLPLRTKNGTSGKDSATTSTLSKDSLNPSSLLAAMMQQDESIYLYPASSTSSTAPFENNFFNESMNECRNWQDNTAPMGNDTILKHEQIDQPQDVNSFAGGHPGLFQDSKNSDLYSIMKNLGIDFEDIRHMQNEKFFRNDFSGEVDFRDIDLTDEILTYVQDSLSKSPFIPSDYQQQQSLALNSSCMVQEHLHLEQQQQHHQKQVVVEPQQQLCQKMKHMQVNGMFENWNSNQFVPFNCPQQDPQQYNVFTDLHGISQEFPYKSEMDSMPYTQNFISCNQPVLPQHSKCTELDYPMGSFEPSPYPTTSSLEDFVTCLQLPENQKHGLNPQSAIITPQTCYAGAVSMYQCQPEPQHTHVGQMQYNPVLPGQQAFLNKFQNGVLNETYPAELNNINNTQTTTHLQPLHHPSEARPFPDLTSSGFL
Procedure, shortened: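 Steps: seed HepG2-AhR-luc cells; allow 5 h at 37C; pin-transfer test compound or vehicle; incubate 24 h at 37C; add viability dye (30 min, 37C) and read fluorescence; add luciferase substrate (30 min, RT) and read luminescence.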

[3] = qHTS assay to identify small molecule that activate the aryl hydrocarbon receptor (AhR) signaling pathway - cell viability counter screen (AID 743086);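 also: HepG2 liver cells carrying the AhR DRE luciferase reporter; series mostly up to about 70 µM; nearly all actives have a fitted effect of over 45% in size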
Procedure, shortened: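 HepG2-AhR-luc (HG2L7.5c1) cells, 4000/well, treated 24 h at 37 C with compound; viability measured as CellTiter-Fluor fluorescence after 30 min in the same wells as the luciferase read.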

[4] = qHTS assay to identify small molecule antagonists of the peroxisome proliferator-activated receptor gamma (PPARg) signaling pathway - cell viability counter screen (AID 743194); also: nearly all actives have a fitted effect of over 55% in size
Procedure, shortened: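 Cytotoxicity counter screen in PPARg-bla HEK293H cells, same wells as reporter assay. Compounds plus 50 nM rosiglitazone (final) for 17 h at 37 C, then viability read by CellTiter-Glo luminescence.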

[5] = qHTS assay for small molecule agonists of the antioxidant response element (ARE) signaling pathway - cell viability counter screen (AID 743203; calls by dose curve; also: nearly all actives have a fitted effect of over 55% in size)
Procedure, shortened: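 Compounds in DMSO were pinned onto ARE-bla HepG2 cells plated 5 hrs earlier at 2,000 cells/well. Sixteen hours later at 37C/5% CO2, CellTiter-Glo was added and luminescence measured after 30 min at room temperature.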

[6] = qHTS assay for small molecule activators of the heat shock response signaling pathway - cell viability counter screen (AID 743209); also: nearly all actives have a fitted effect of over 50% in size
Procedure, shortened: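 Counter screen for cytotoxicity in HeLa HSE-bla reporter cells. Treatment was 5 h at 37 C; viability was detected by luminescent ATP assay (CellTiter-Glo) in the same wells as the beta-lactamase read.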

[7] = qHTS assay for small molecule activators of the heat shock response signaling pathway (AID 743210; active = well fitted activation curve with a large enough effect in the signal ratio in the repeat runs, with a control signal flat, not every such curve was filed as active; the % refers to the signal ratio; also: series mostly up to about 63 µM)
Procedure, shortened: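 HSE-bla HeLa cells (beta-lactamase reporter under heat shock response elements), plated overnight, then exposed to compounds 5 h at 37 C; LiveBLAzer B/G FRET substrate added, 2.5 h at room temperature, fluorescence intensity read.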

[8] = qHTS assay to identify small molecule agonists of the peroxisome proliferator-activated receptor delta (PPARd) signaling pathway - cell viability counter screen (AID 743211); also: nearly all actives have a fitted effect of over 55% in size
Procedure, shortened: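 Viability of GeneBLAzer PPARd UAS-bla HEK293H cells was assessed after 17 h compound incubation at 37C, using CellTiter-Glo reagent added after the reporter read and luminescence recorded 30 min later.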

[9] = qHTS assay to identify small molecule antagonists of the peroxisome proliferator-activated receptor delta (PPARd) signaling pathway - cell viability counter screen (AID 743213); also: nearly all actives have a fitted effect of over 50% in size
Procedure, shortened: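 Cytotoxicity counter screen: CellTiter-Glo luminescence read 30 min after addition, in the same wells as the reporter assay. There, PPARd UAS-bla HEK293H cells (3000/well) were treated 17 h at 37 C with compound and 300 nM L165041.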

[10] = qHTS assay to identify small molecule agonists of the farnesoid-X-receptor (FXR) signaling pathway - cell viability counter screen (AID 743218); also: nearly all actives have a fitted effect of over 45% in size
Procedure, shortened: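 After 16 h at 37 C with test compounds, FXR-bla HEK 293T cells were given LiveBLAzer B/G substrate for 2 h at RT and then CellTiter-Glo; luminescence was taken after 30 min.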

[11] = target: Bile acid receptor (Homo sapiens) (UniProt Q96RI1); assay: qHTS assay to identify small molecule agonists of the farnesoid-X-receptor (FXR) signaling pathway (AID 743220; active = well fitted activation curve with a large enough effect in the signal ratio in the repeat runs, not every such curve was filed as active; the % refers to the signal ratio)
Sequence of Bile acid receptor (Homo sapiens) (Q96RI1 whole entry, looked up): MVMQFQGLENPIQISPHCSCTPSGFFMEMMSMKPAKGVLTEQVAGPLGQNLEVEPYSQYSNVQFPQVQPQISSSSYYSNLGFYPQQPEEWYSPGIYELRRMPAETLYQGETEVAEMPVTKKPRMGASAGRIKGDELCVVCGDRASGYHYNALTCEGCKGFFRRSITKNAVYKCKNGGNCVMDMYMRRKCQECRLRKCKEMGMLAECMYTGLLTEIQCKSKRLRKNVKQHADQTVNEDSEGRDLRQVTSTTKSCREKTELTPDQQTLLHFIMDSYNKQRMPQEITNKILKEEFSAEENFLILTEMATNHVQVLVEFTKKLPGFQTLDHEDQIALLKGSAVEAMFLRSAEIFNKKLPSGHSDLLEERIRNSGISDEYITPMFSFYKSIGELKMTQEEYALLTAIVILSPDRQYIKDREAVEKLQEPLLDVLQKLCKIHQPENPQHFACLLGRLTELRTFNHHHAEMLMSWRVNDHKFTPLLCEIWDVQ
Procedure, shortened: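 Beta-lactamase reporter under UAS control in GeneBLAzer FXR HEK 293T cells (5000/well) measured with LiveBLAzer FRET substrate after 2 h at room temperature. Compound exposure lasted 16 h at 37C.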

[12] = qHTS assay to identify small molecule antagonists of the farnesoid-X-receptor (FXR) signaling pathway - cell viability counter screen (AID 743221; active = well fitted cell-killing curve with a large enough effect in the repeat runs, not every such curve was filed as active; also: nearly all actives have a fitted effect of over 50% in size)
Procedure, shortened: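 Quantitative HTS of the Tox21 10K library run in parallel with the beta-lactamase reporter read. HEK 293T cells carrying a UAS-driven bla reporter got compound and 50 uM CDCA (final) for 16 h; ATP-based luminescence followed.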

[13] = target: Vitamin D3 receptor (Homo sapiens) (UniProt P11473); assay: qHTS assay to identify small molecule agonists of the vitamin D receptor (VDR) signaling pathway (AID 743222; calls by dose curve)
Sequence of Vitamin D3 receptor (Homo sapiens) (P11473 whole entry, looked up): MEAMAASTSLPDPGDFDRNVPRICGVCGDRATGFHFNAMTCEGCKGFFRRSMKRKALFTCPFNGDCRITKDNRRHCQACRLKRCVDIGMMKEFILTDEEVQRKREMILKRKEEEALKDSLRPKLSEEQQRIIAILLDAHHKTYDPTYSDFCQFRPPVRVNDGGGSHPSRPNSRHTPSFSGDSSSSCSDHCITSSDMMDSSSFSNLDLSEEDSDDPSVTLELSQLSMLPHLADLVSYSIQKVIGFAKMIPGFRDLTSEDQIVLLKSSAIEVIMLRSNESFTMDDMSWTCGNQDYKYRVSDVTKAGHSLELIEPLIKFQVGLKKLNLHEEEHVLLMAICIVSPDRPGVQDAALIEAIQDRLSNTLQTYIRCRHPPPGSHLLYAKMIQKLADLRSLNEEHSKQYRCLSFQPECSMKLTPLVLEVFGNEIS
Procedure, shortened: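 VDR-bla cells were seeded, left 4 h, treated with compounds in DMSO for 16 h, incubated 2 h at RT with B/G FRET substrate, and read for fluorescence.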

[14] = target: Vitamin D3 receptor (Homo sapiens) (UniProt P11473); assay: qHTS assay to identify small molecule antagonists of the vitamin D receptor (VDR) signaling pathway (AID 743223; active = well fitted inhibition curve with a large enough effect in the signal ratio in the repeat runs, not every such curve was filed as active; the % refers to the signal ratio)
Procedure, shortened: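 Fluorescence from LiveBLAzer B/G FRET substrate, read after 2 h at room temperature, reflects beta-lactamase reporter activity in VDR-bla cells treated 16 h at 37C with compounds and agonist 1alpha,25-dihydroxyvitamin D3 (3 nM final).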

[15] = target: Peroxisome proliferator-activated receptor gamma (Homo sapiens) (UniProt P37231); assay: qHTS assay to identify small molecule agonists of the peroxisome proliferator-activated receptor gamma (PPARg) signaling pathway (AID 743094; active = well fitted activation curve with a large enough effect in the signal ratio in the repeat runs, not every such curve was filed as active; the % refers to the signal ratio)
Sequence of Peroxisome proliferator-activated receptor gamma (Homo sapiens) (P37231 whole entry, looked up): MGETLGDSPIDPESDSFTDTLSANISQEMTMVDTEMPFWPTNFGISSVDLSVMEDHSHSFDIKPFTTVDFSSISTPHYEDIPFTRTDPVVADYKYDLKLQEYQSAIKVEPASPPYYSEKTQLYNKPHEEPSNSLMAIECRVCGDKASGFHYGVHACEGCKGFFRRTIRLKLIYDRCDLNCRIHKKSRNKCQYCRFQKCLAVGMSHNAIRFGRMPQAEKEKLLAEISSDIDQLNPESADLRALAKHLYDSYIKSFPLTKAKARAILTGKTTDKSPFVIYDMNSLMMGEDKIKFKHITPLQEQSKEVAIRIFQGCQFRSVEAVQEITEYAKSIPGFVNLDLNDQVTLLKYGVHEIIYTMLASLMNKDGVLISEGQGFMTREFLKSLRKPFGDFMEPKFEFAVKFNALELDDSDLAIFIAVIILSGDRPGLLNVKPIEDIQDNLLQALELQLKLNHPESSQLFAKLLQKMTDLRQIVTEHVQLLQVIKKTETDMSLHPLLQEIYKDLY
Procedure, shortened: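 Following 5 h plating at 37C, PPARg-bla HEK293H cells receive compound or DMSO for 17 h; fluorescence intensity is recorded after LiveBLAzer B/G loading for 1 h at room temperature.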

[16] = target: Peroxisome proliferator-activated receptor gamma (Homo sapiens) (UniProt P37231); assay: qHTS assay to identify small molecule antagonists of the peroxisome proliferator-activated receptor gamma (PPARg) signaling pathway (AID 743191; calls by dose curve; also: series mostly up to about 63 µM; nearly all actives have a fitted effect of over 30% in size)
Procedure, shortened: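 GeneBLAzer PPARg UAS-bla HEK293H cells, 5 h post-plating, exposed to compounds 17 h at 37C. LiveBLAzer B/G FRET substrate added for 1 h at room temperature; beta-lactamase reporter read by fluorescence intensity.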

[17] = qHTS assay for small molecule agonists of the antioxidant response element (ARE) signaling pathway (AID 743202; active = well fitted activation curve with a large enough effect in the signal ratio in the repeat runs, not every such curve was filed as active; the % refers to the signal ratio)
Procedure, shortened: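 ARE-bla HepG2 cells (beta-lactamase reporter under the antioxidant response element), plated 5 hours, then exposed to compounds 16 hours at 37 C. LiveBLAzer B/G FRET substrate added for 2 hours at room temperature; fluorescence intensity read.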

[18] = target: Peroxisome proliferator-activated receptor delta (Homo sapiens) (UniProt Q03181); assay: qHTS assay to identify small molecule agonists of the peroxisome proliferator-activated receptor delta (PPARd) signaling pathway (AID 743212; calls by dose curve)
Sequence of Peroxisome proliferator-activated receptor delta (Homo sapiens) (Q03181 whole entry, looked up): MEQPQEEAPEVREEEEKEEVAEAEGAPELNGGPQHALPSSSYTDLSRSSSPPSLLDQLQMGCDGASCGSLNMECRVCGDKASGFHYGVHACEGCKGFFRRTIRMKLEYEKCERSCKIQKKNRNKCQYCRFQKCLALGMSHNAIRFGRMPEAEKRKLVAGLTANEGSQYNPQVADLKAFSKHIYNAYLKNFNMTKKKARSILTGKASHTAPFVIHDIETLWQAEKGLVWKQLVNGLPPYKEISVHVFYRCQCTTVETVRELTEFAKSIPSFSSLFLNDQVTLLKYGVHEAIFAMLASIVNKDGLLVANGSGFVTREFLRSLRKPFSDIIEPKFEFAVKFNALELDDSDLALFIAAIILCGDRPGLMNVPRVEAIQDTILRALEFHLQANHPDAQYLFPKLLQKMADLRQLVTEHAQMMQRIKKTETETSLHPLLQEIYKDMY
Procedure, shortened: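 GeneBLAzer UAS-bla HEK293H cells carrying a PPARδ construct were exposed to compounds at 37 °C. Beta-lactamase activity was read by FRET fluorescence after 2 h at room temperature with LiveBLAzer B/G substrate.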

[19] = target: Peroxisome proliferator-activated receptor delta (Homo sapiens) (UniProt Q03181); assay: qHTS assay to identify small molecule antagonists of the peroxisome proliferator-activated receptor delta (PPARd) signaling pathway (AID 743215; active = well fitted inhibition curve with a large enough effect in the signal ratio in the repeat runs, not every such curve was filed as active; the % refers to the signal ratio;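 also: cells stimulated with agonist L165041 at 300 nM final during compound exposure; series mostly up to about 62 µM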)
Procedure, shortened: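 With L165041 present at 300 nM final, compounds were incubated 17 h at 37 C on PPARd UAS-bla HEK293H cells. A FRET-based beta-lactamase substrate was then applied for 2 h at room temperature and fluorescence intensity recorded.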

[20] = target: Bile acid receptor (Homo sapiens) (UniProt Q96RI1); assay: qHTS assay to identify small molecule antagonists of the farnesoid-X-receptor (FXR) signaling pathway (AID 743217; active = well fitted inhibition curve with a large enough effect in the signal ratio in the repeat runs, not every such curve was filed as active; the % refers to the signal ratio)
Procedure, shortened: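 In this cell-based antagonist screen, inhibition of CDCA-driven (50 uM final) UAS-beta-lactamase expression in HEK 293T cells was measured by FRET fluorescence following 16 h compound exposure at 37 °C.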

Measured: Potency

CC1=C(C(=O)O)N2C(=O)[C@@H](NC(=O)[C@H](N)c3ccc(O)cc3)[C@H]2SC1
not listed: [15] | [16] | [17] | [18] | [19] | [20]
inactive: all other assays above

CCOC(=O)[C@H](CCc1ccccc1)N[C@@H](C)C(=O)N1C(=O)N(C)C[C@H]1C(=O)O
not listed: [2] | [6] | [9] | [11] | [13] | [14] | [20]
inactive: all other assays above

COCCOC(=O)C1=C(C)NC(C)=C(C(=O)OC(C)C)C1c1cccc([N+](=O)[O-])c1 (stereo unspecified)
not listed: [2] | [9] | [11] | [13] | [17] | [20]
inactive: all other assays above

N[C@@H](CCC(=O)Nc1ccc([N+](=O)[O-])cc1)C(=O)O
not listed: [3] | [8] | [15] | [16]
inactive: all other assays above

CCCN1C[C@H](CSC)C[C@@H]2c3cccc4[nH]cc(c34)C[C@H]21
not listed: [4] | [8] | [9] | [10] | [11] | [15] | [20]
inactive: all other assays above

CCCCOC(=O)c1ccccc1
not listed: [2] | [5] | [7] | [11] | [20]
inactive: all other assays above

NCCN1CCOCC1
not listed: [5] | [11] | [14] | [15] | [16] | [18] | [19] | [20]
inactive: all other assays above

O=Cc1ccc(Cl)c(Cl)c1
not listed: [2] | [11] | [20]
inactive: all other assays above

On1nnc2ccccc21
not listed: [2] | [9] | [10] | [11] | [12] | [18] | [19] | [20]
inactive: all other assays above

CO[C@@H]1[C@@H](OC(N)=O)[C@@H](O)[C@H](Oc2ccc3c(O)c(NC(=O)c4ccc(O)c(CC=C(C)C)c4)c(=O)oc3c2C)OC1(C)C
not listed: [15] | [16]
inactive: all other assays above

N[C@@H](CCC(=O)N[C@@H](CS)C(=O)NCC(=O)O)C(=O)O
not listed: [11] | [15] | [16] | [18] | [19] | [20]
inactive: all other assays above

CC(C)(C)OC(=O)c1ccc(O)cc1
not listed: [2] | [9] | [14] | [17]
inactive: all other assays above

Nc1ccc2cc(S(=O)(=O)O)cc(O)c2c1
active: [2] 27.1 µM
not listed: [3] | [17] | [18] | [19] | [20]
inactive: all other assays above

O=C(O)Cc1cn(-c2ccccc2)nc1-c1ccc(Cl)cc1
inactive: [1] | [3] | [4] | [5] | [6] | [7] | [8] | [9] | [19] | [10] | [12]

CNS(=O)(=O)CCc1ccc2[nH]cc(C3CCN(C)CC3)c2c1
not listed: [2] | [5] | [11] | [12] | [16] | [18] | [20]
inactive: all other assays above

CCCCCCOc1ccccc1C(N)=O
not listed: [2] | [8] | [9] | [11] | [17] | [18] | [20]
inactive: all other assays above

NS(=O)(=O)c1ccc(NC(=O)CCC(=O)O)cc1
not listed: [2] | [14] | [16] | [19] | [20]
inactive: all other assays above

CC(=O)/C=C/C1C(C)=CCC(C)C1(C)C (stereo unspecified)
not listed: [2] | [7] | [11] | [17] | [20]
inactive: all other assays above
